Screens deposited in PubChem BioAssay by University of Pittsburgh Molecular Library Screening Center.
The entries come from a sample that favours hits as a whole.
HIV RNase H inh-1: inhibitors of HIV-1 reverse transcriptase RNase H. 65,000 compounds, 1.9% hits. RT-RNase H RNA/DNA duplex cleavage, fluorescence. inhibition, % at 10 µM; in the data active means inhibition above about 50%
HIV RNase H inh-2: confirmation of HIV-1 reverse transcriptase RNase H inhibitors. Recombinant RT RNase H, fluorescent RNA/DNA duplex cleavage. inhibition, % at 10 µM. shares compounds with HIV RNase H inh-1. 1,000 compounds, 39% hits; in the data active means inhibition above about 48%; inconclusive means no clear call, values can overlap the other calls
The depositor's hits bear a star.

`CCn1cc(S(=O)(=O)CC(=O)N2CCc3ccccc32)c2ccccc21` gave HIV RNase H inh-1 -13.
For NC(=O)c1ccccc1NS(=O)(=O)Cc1ccccc1 the results were HIV RNase H inh-1 8.
O=C(CN1C(=O)C2CC=CCC2C1=O)Nc1nc2ccccc2[nH]1 (centres undefined) was read as HIV RNase H inh-1 7.
Cc1ccc(-n2c(SCC(N)=O)nc3c([nH]c4ccccc43)c2=O)cc1 was read as HIV RNase H inh-1 -1.
`COc1ccc(Cn2nnnc2C(c2cccnc2)N2CCN(c3ccc(O)cc3)CC2)cc1` (centres undefined) gave HIV RNase H inh-1 80* and HIV RNase H inh-2 85*.
Cc1nnc(NC(=O)c2cccc(F)c2)s1 was read as HIV RNase H inh-1 -4.
Screening COc1cc(C2Nc3ccc4ncccc4c3C3=C2C(=O)CCC3)ccc1O (centres undefined) returned HIV RNase H inh-1 1.
`Cc1cccc(-c2nnc(SCc3cc(=O)[nH]c4ccccc34)n2C)c1` gave HIV RNase H inh-1 9.
`O=C1c2sc3nc4ccccc4n3c2C(=O)N1c1ccccc1Cl` gave HIV RNase H inh-1 85* and HIV RNase H inh-2 72*.
Cn1c(=O)c2c(SCc3cccc(C(F)(F)F)c3)nc(-c3ccco3)nc2n(C)c1=O was read as HIV RNase H inh-1 37.
Screening CCOC(=O)c1sc(NC(=O)C2CCCO2)c(C(=O)OCC)c1C (centres undefined) returned HIV RNase H inh-1 23.
`CCCC(=O)c1c(NC(C)C)cc(C)oc1=O` gave HIV RNase H inh-1 -23.
CC1CCC(NC(=O)CN2C(=O)C3CCCN3c3ncc(Cl)cc32)CC1 (centres undefined) was read as HIV RNase H inh-1 13.
COc1ccc(OC)c(NC(=O)CS(=O)(=O)c2ccccc2)c1 was read as HIV RNase H inh-1 -5.
Screening O=C(CSc1nnc(CNc2ccc(F)cc2)o1)N1CCN(C(=O)c2ccco2)CC1 returned HIV RNase H inh-1 -12.
`COc1cc(N2CN=c3s/c(=C\c4ccccn4)c(=O)n3C2)cc(OC)c1OC` gave HIV RNase H inh-1 -20.
`Cc1cccc2cc(C(c3nnnn3C3CCCC3)N3CCOCC3)c(=O)[nH]c12` (centres undefined) gave HIV RNase H inh-1 0.
COC(=O)c1cnn2c(C(F)(F)F)cc(-c3ccc(F)cc3)nc12 was read as HIV RNase H inh-1 -4.
For O=c1[nH]c2cc3c(cc2cc1CN(Cc1ccccc1)Cc1nnnn1Cc1ccco1)OCCO3 the results were HIV RNase H inh-1 21.
Screening Cc1sc2nc(SCC(=O)N3CCOCC3)[nH]c(=O)c2c1C returned HIV RNase H inh-1 -4.
Cc1sc2nc(C(C)Nc3ccccc3N3CCOCC3)[nH]c(=O)c2c1C (centres undefined) was read as HIV RNase H inh-1 65* and HIV RNase H inh-2 78*.
`O=C(CCSCCC(=O)NCc1cccs1)NCc1cccs1` gave HIV RNase H inh-1 5.
For Cc1ccc(C(=O)CC(C(=O)O)n2cccn2)cc1 (centres undefined) the results were HIV RNase H inh-1 -1.
Screening O=C(c1cc(-c2ccco2)on1)N1CCN(C(c2ccccc2)c2ccccc2)CC1 returned HIV RNase H inh-1 -9.
For CCN(CC)c1ccc(NC(=O)COc2ccc(C)cc2)cc1 the results were HIV RNase H inh-1 7.
Cc1ccc(-n2c(=O)[nH]c3c(C(N)=O)nc(-c4ccc(C)o4)nc32)cc1 was read as HIV RNase H inh-1 55* and HIV RNase H inh-2 37.
`COc1ccccc1OCC(=O)NCc1ccco1` gave HIV RNase H inh-1 -13.
Screening OCc1nn2c(c1Br)NC(c1ccccc1)CC2C(F)(F)F (centres undefined) returned HIV RNase H inh-1 -8.
For Cc1ccccc1Cc1c(C)nc2c(C(=O)NCc3ccco3)cnn2c1C the results were HIV RNase H inh-1 -51.
Screening CCn1c(N)c(C(N)=O)sc1=S returned HIV RNase H inh-1 70* and HIV RNase H inh-2 -2.
For Cc1cc(NS(=O)(=O)c2ccc(NC(=O)CCCC(=O)O)cc2)nc(C)n1 the results were HIV RNase H inh-1 4.
O=C(Nc1ccc(-c2cn3ccsc3n2)cc1)c1ccc(F)c(S(=O)(=O)N2CCOCC2)c1 was read as HIV RNase H inh-1 5.
`CCOc1ccc(NC(=O)CCN2CCCCC2)cc1` gave HIV RNase H inh-1 -12.
`Cc1ccc(N2C(=O)CC(N(O)C3CC(=O)N(c4ccc(C)cc4)C3=O)C2=O)cc1` (centres undefined) gave HIV RNase H inh-1 -23.
For Cc1cccc(C)c1NC(=O)CSc1nnc(CCCCCNC(=O)OC(C)(C)C)o1 the results were HIV RNase H inh-1 -7.
Screening CCOC(=O)N1CCN(C(=O)CC(C(=O)N2CCc3ccccc32)n2ccnc2)CC1 (centres undefined) returned HIV RNase H inh-1 -4.
For COc1ccc(C)cc1-n1nnnc1SCC1CCCCO1 (centres undefined) the results were HIV RNase H inh-1 9.
Cc1cccc(-c2nsc(SCC(=O)N3CCCC3)n2)c1 was read as HIV RNase H inh-1 79* and HIV RNase H inh-2 34.
`CSc1nc2c(c(=O)[nH]1)C(c1cccs1)C1=C(CCCC1=O)N2` (centres undefined) gave HIV RNase H inh-1 17.
`CCOc1ccc(-c2nnc(N(CC)C(=O)C3CCC3)s2)cc1` gave HIV RNase H inh-1 66* and HIV RNase H inh-2 1.
For O=C1NCCCC2c3c(cc(Br)c(O)c3Br)OC12N1CCOCC1 (centres undefined) the results were HIV RNase H inh-1 22.
CC(C)CN(C(=O)COC(=O)c1cc2ccccc2oc1=O)C1CCS(=O)(=O)C1 (centres undefined) was read as HIV RNase H inh-1 0.
COc1ccc(-n2c(SCC(=O)N3CCCC3)nc3c([nH]c4ccccc43)c2=O)cc1 was read as HIV RNase H inh-1 87* and HIV RNase H inh-2 88*.
COc1ccc(-c2nsc(SCC(=O)Nc3cc(C)on3)n2)cc1 was read as HIV RNase H inh-1 84* and HIV RNase H inh-2 61*.
For O=C(CSc1n[nH]c(-c2ccc(S(=O)(=O)N3CCCCC3)cc2)n1)Nc1nccs1 the results were HIV RNase H inh-1 7.
Screening Cc1cc(C)n(CCc2nc3c4ccccc4nc(SCc4ccc(C#N)cc4)n3n2)n1 returned HIV RNase H inh-1 15.
Screening Cc1cccc(OCc2nnc(SCC(=O)N3CCCC3)n2C)c1 returned HIV RNase H inh-1 -16.
For CCOC(=O)c1c(NC(=O)CSc2nnc(CNc3ccc(F)cc3)o2)sc(C(C)=O)c1C the results were HIV RNase H inh-1 21.
Screening COC(=O)c1ccc2c(=O)n(CCN3CCOCC3)c(=S)[nH]c2c1 returned HIV RNase H inh-1 -11.
Screening CN(C(=O)c1coc(=O)c2ccccc12)c1ccc(F)cc1 returned HIV RNase H inh-1 72* and HIV RNase H inh-2 33.
Screening Cc1cc(C)nc(Nc2ccc(N3CCOCC3)cc2)n1 returned HIV RNase H inh-1 4.
For Cc1cccc2cc(CN(Cc3nnnn3Cc3ccco3)C3CCCC3)c3nnnn3c12 the results were HIV RNase H inh-1 -5.
For COc1ccc(OC)c(NC(=O)C(CC(=O)O)NCc2ccco2)c1 (centres undefined) the results were HIV RNase H inh-1 7.
